We go through eight compounds from PubChem BioAssay (NCI).

This assay in a line: NCI Yeast Anticancer Drug Screen. Data for the CLN2oe strain (AID 163).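 Also: 0% = growth of vehicle-only control cultures.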 Particulars: S. cerevisiae CLN2oe strain, active compounds read high. On the procedure: Growth inhibition of yeast strains with defined genetic alterations is measured as a screen for potential anti-cancer activity. Selected strains with alterations in DNA damage repair or cell cycle control were exposed to compounds and growth inhibition was measured relative to vehicle treated controls. The strain used in this assay is CLN2oe

The structures appear in SMILES notation. About 79,000 compounds went through this panel and 15% of them were active in at least one assay; those are over-represented in the sample as a whole. Unmarked numbers belong to inactive results. Active and inactive are the calls of the source. Rule as the data show it: active = growth inhibition above about 70%; inactive = the rest.

As for `CCCCN1C(=O)N(c2ccc(OCC)cc2)C2N(CCCC)C1C(C)(C)C2(C)C` (stereo not given), the growth inhibition runs as follows: (at 1.2 µM) -10%; (at 3.7 µM) -9%; (at 11.0 µM) -10%; (at 33.0 µM) -10%; (at 100.0 µM) 0%.

For the compound `CCOC(=O)c1cnc2cc(C(F)(F)F)ccc2c1N=[N+]=[N-]`, the growth inhibition by setting is: (at 1.2 µM) 11%; (at 3.7 µM) 12%; (at 11.0 µM) 18%; (at 33.0 µM) 64%; (at 100.0 µM) 87% (active).

As for `CC(=O)Oc1cc(-c2cc(OC(C)=O)c(OC(C)=O)c3ccccc23)c2ccccc2c1OC(C)=O`, the growth inhibition by setting is: (at 1.2 µM) 3%; (at 3.7 µM) 0%; (at 11.0 µM) -5%; (at 33.0 µM) -2%; (at 100.0 µM) 57%.

With `C/C(=N\NC(=S)SCc1ccccc1)c1ccccn1`, the growth inhibition runs as follows: (at 1.2 µM) 2%; (at 3.7 µM) 2%; (at 11.0 µM) 60%; (at 33.0 µM) 96% (active); (at 100.0 µM) 89% (active).

Regarding `COc1cc(C2SCC(=O)N2c2ccc(-c3ccc(-n4c(-c5ccccc5)nc5ccccc5c4=O)cc3)cc2)cc(OC)c1OC` (stereo not given), the growth inhibition is 5% (at 1.2 µM); 7% (at 3.7 µM); 9% (at 11.0 µM); 10% (at 33.0 µM); -2% (at 100.0 µM).

With `COc1cc(C2c3cc4c(cc3OC(Nc3ccccc3)C2C)OCO4)cc(OC)c1O` (stereo not given), the growth inhibition by setting is: (at 1.2 µM) 1%; (at 3.7 µM) 0%; (at 11.0 µM) 1%; (at 33.0 µM) 0%; (at 100.0 µM) 39%.

As to `O=C(/C=C\c1ccc(Cl)cc1Cl)c1cccs1`, the growth inhibition is -9% (at 1.2 µM); -21% (at 3.7 µM); -17% (at 11.0 µM); -14% (at 33.0 µM); -18% (at 100.0 µM).

For `CCN(CC)CCC(=O)c1ccc(Oc2ccc(F)cc2)cc1`, the growth inhibition is, setting by setting: (at 1.2 µM) 10%; (at 3.7 µM) 17%; (at 11.0 µM) 35%; (at 33.0 µM) 54%; (at 100.0 µM) 68%.
